The results in this text go back to PubChem BioAssay AID1508600 (Functional Genomics Laboratory (NCATS/FGL), 2020).

Among all 53,000 sequences or so, about 3,700 (7%) were called active. The full list was thinned out, with actives kept by preference. A number with no mark means an inactive call.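 How the source made its calls: active means gene knockdowns whose robust z-score for IL-1 alpha signal is at least 2 or at most -2, so actives lie on both sides; inactive means the rest.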

The assay is described as follows: Components of the Cytosolic LPS Sensing Pathway: Gene Identification via Genome-wide siRNA Screen.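 Further: robust z of the log signal after scaling to non-targeting control siRNA wells of the plate.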 As to conditions: RAW264.7 macrophages, IL-1a HTRF, actives lie on both sides, screened at 100 nM (by protocol), cells primed 5 h with Pam3CSK4 first. Put shortly: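 RAW264.7; siRNA 100 nM final, RNAiMAX, 48h 37 degrees C; Pam3CSK4 5 h; LipidA + TransIT-TKO 24 h; IL-1a HTRF; CellTiter-Glo viability; robust z vs negative-control median.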
On to GGACUUGAGUCAGCUCAUCTT against Fastk, for which the z-score is -1.38.
For the sequence GGUUCCUCAAGAUCAUCAUTT against P2ry13, the z-score is 0.051.
For GGCUCCUGGUUCUACAUCCTT against Itpr2, the z-score is -2.54 (active).
Then GGAGAAUAAUAAGCUGGAATT against Hap1, with 0.12; and GCCCACGUACAGAAAACAGTT against Aox2, with -1.72.
With GGAUCUGGUACCCACCCAATT against Jak2, the z-score was -1.63.
As for CCGUAUUAGAAAGUAGAUATT against Arpp19, the z-score is 2.01 (active).
In the case of CGGGCAAUGUCAGAUUGUGTT against Vmn1r75, the z-score is 1.41.
For GGGUUCAAAAGCCCAUAUUTT against Gm6787, the z-score is 0.206.
Consider GGAGCACUAUGAUGAGUUCTT against U2af1, for which the z-score is -0.452.
Then CCACAAGCUAAUACAUGCUTT against Ubac1, with -1.37.
Consider GGCCAACAAGGAAAACAUCTT against Bcas2, for which the z-score is 1.33.
As to CGUGGAAAGAAAAUUAUCATT against Psmd11, the z-score was -2.21 (active).
For GGAGUUUCUUCAGUUCCUUTT against Dld, the z-score is 0.87.
In the case of GGAAAAUCUCCGUUGUCUCTT against Acin1, the z-score was -2.76 (active).
GGUUGGCACAACUGUGUACTT against Cr2: the z-score is -0.0754.
For the sequence GCACAAAAUUCACUGUUAGTT against Olfr112, the z-score was 0.965.
GGAGCAGAGAAACUUCUCGTT against Gigyf1: the z-score is -2.09 (active).
Consider GGAGAACAAAGUAUUGGUGTT against Cacna1f, for which the z-score is 0.388.
In the case of GCGGCCUUCGAAGAUAUUCTT against Pnliprp2, the z-score is -0.144.
As for GGAAUUAAAUGAACCCAGATT against Arhgap8, the z-score was 2.48 (active).
As for GGCCUAUCAAAAUUCAGUUTT against Rbm7, the z-score is 1.17.
With CCGACACGUUCUCAAUGUCTT against Gss, the z-score was -0.496.
Take GGAUAUCGAGGAGAUGAUCTT against Aoc3: the z-score was -2.17 (active).
With GGAGACUACUUUGUGUUUUTT against Ermp1, the z-score is 0.933.
Consider CCUGAUCAACAAACCGGAUTT against Rfxank, for which the z-score was 1.29.
Regarding GGGUAUGAGUGCAGACUAUTT against Zcchc9, the z-score is 0.803.
Consider CGAAGUGGUUUUAUGUACUTT against Cdkn2b, for which the z-score is -2.39 (active).
Take GGCUCGGACCAAAAAAAUUTT against Msantd3: the z-score was -1.33.
As for GGAGAGUACAGACACUGAGTT against Masp2, the z-score was -0.22.
Turning to GCCCAUCUUAGCAUUCUCUTT against Aldh4a1, the z-score was -1.91.
Consider GGAAAAAAUCUGCAUCCGATT against Neu1, for which the z-score was -0.415.
In the case of GGUCAGAAUCUUUGUUCCUTT against Ndufs4, the z-score was -0.912.
For the sequence GCAAUAAUGGCAAUUACGGTT against Slc35f4, the z-score was 1.13.
As to GGUAAUACCACCUCACCUUTT against Fam214b, the z-score is -0.0713.
Consider GGUUUUAGGAUCCUAGAAGTT against Ap1s1, for which the z-score is 0.957.
Consider CCAAUAUCUCCAAAUAGAATT against Atp8b1, for which the z-score is -0.974.
For the sequence GGCACGUGAUAAAGGGUUCTT against Pcdha7, the z-score is 2.56 (active).
With GGUCACUCAAAGAAUUAUGTT against Srr, the z-score was -1.05.
Turning to CCAGUUACUAGUAAUACUCTT against Mcm3ap, the z-score was -0.0482.
Turning to GAAAGAAACGGCAGAUUGCTT against Vmn2r122, the z-score was 0.133.
For the sequence “CCGCUCACGUGAAAAAGUUTT against Tars2”, the z-score is 0.327.
On to GGAGGACCCUAUGUCUAAUTT against Adora1, for which the z-score is 4.6 (active).
Regarding GCCUUUGAGGUUAUGAUCATT against Klk7, the z-score is -1.09.
Take GGAGAAUGCCCUGAUAUAGTT against Hyal5: the z-score was 1.56.
In the case of CGCCGCAGUAUUAAUGGCUTT against Nxph4, the z-score is 0.225.
Then “GUUACCUCUGUGUUGUACUTT against Olfr60”, with -0.148; and “GGUCGGUUGCUUUAGUGAATT against Magee2”, with 1.42.
For the sequence GGCAUAGCUGGUCUGAAGATT against Slc3a2, the z-score was 2.06 (active).
Regarding GCCAAGUAAAACCAAAUGUTT against Ldlrad4, the z-score is -1.85.
On to CCUAAAAGCAGGCCAAAAUTT against Dhx29, for which the z-score is -1.26.
Then GGGAAUGGGUCUUGUAAACTT against Ppat, with -1.4.
Then GGUCCUCCCAUAAUCUAGUTT against Lrrc75a, with 1.18; and GGAGAGCUGCAUGAUUUCATT against Efcab2, with 3.67 (active).
For the sequence GGAUUAAAGCAGAAUAUGATT against Paics, the z-score was -0.561.
For the sequence CCAUUGUUUGACUCAAAACTT against Gjc3, the z-score is 0.62.
With “GGUCCAACGAUAUGUUGACTT against Cyp2c67”, the z-score was 1.27.
As to GGAGACAAACUCAAAACUGTT against Lyplal1, the z-score was -1.12.
Take GGAUAGCAUGCUUCCUGAGTT against Rhbdf2: the z-score is -2.19 (active).
On to GGAGUUCUUCACGCGUAACTT against G6pd2, for which the z-score is 0.599.
As for GGUCUUAGAUAAUGUUAGATT against Gpr26, the z-score is 0.718.
Then GGACAGGUACUUUUCCCUGTT against Gnpda2, with -1.19; and GGAAGUAAUCAAUUUGGUGTT against Epm2aip1, with 1.36; and CGGAUAUGAAUUUUUUGCUTT against Ppp1cb, with 0.116.
For CCAUUUCUCACCAGUGAUCTT against Gm5535, the z-score is -2.61 (active).
Take GGUUUGCUACACUUCAGAATT against Xpr1: the z-score was 0.101.
GGUGACUGACAGCUGCCAATT against Prima1: the z-score is 0.0318.
Turning to CGUCAAAGGAGACAGCUUUTT against Rbm15b, the z-score was 1.56.
Then CCGGACCUCUGCGCAAUUUTT against Npb, with 0.289; and CGCAAGAUCCUCAAACGAGTT against Proc, with -0.358.
For GCAGAGUUACAAGCUUUUATT against Diaph3, the z-score was -4.98 (active).
CGCUCUCUCUACAAAGGAUTT against A230052G05Rik: the z-score was 0.984.
For the sequence GCCAACGCAGCAAAAGCUCTT against Rsrp1, the z-score is 0.0495.
With GGACUCAGAAGAAAUGGACTT against Osbpl6, the z-score is 0.109.
With GCAGCUUGCUUGAUUCAAGTT against Iqcb1, the z-score is 0.424.
Turning to “CCGGCUAUGAAGAUGAGUATT against Cox6a1”, the z-score was 3.21 (active).
As to CCUCAUCCAACAUACCUAUTT against Olfr665, the z-score is -0.665.
For GCGCACAACAGACUUCUAUTT against Epm2a, the z-score is 0.0628.
Then CGAAGAUAUUACUAUUCUGTT against Lama2, with 1.65.
Take GGAAGACCUUCAGAGAGAATT against Ell2: the z-score is 4.25 (active).
As for CCAAGAUACCUUUUUUGAGTT against Paox, the z-score is 0.455.
Then GAACACCCUGCCGACCAAATT against Tmsb10, with -0.242.
Then GGAAGUGCUGAAGGUGUACTT against Spire2, with 2.38 (active); and GCUAUUGAGAAACCACUUATT against Rasef, with -0.276.
On to UUCUACUGGGCUUAACCAGTT against Olfr1032, for which the z-score is 1.86.
Then GCAGGUUGAACGACAGCGUTT against Dph5, with -0.349; and CCCAGAAUUAAACAUAGCUTT against Rrh, with 0.0181.
As for GGCCUGUAUUCUGCUCUGUTT against Olfr341, the z-score is 0.0576.
For the sequence GGCAGUUCUCCAGUGCUUUTT against Mtss1, the z-score was -1.32.
With GGCAAUGGAGAGAGAGAUGTT against Patl1, the z-score was -2.36 (active).
Then GCGAAGAGAUGCUAACUAUTT against Dhx8, with -2.86 (active).
Consider GCCUAUCUACGACCUCAUCTT against Kel, for which the z-score is -0.768.
On to GCAGGUUCACAAUGGAUUATT against Lrrc25, for which the z-score is 0.108.
Turning to GCAUCGCAUAUUGGAAUGCTT against Lim2, the z-score is 0.366.
In the case of CCCUAUCUUCAGGCCAUUGTT against Gm10283, the z-score is -1.97.
Then GCAAAGUACCCACCUUUGUTT against Pitpna, with 2.06 (active).
Turning to “CGAAGUGAAGAUUUACAGCTT against Nol10”, the z-score was -0.106.
With GGAAACAUUAGAAUCUUGUTT against Lin52, the z-score was -2.23 (active).
Then CCCAGGAACUAUGAGUUGUTT against Rnf31, with -1.87; and GGAUGGAGAAGUUUACUACTT against Yap1, with 0.714; and GCAUUCAGUUGGGACAGUATT against Hsh2d, with 0.443.
Then GGAUUGCUGUAAAAUACAATT against Cdkn2aipnl, with 2.16 (active); and GGAAUGGUAUCAGACUUCUTT against Tarm1, with 1.54.
Consider GGCAACUUGGGAGUUUCACTT against Kcnab1, for which the z-score was 1.41.
For the sequence GGAAAAGGAAACCCAGAGCTT against Tdg, the z-score was -2.4 (active).
On to GGUGAACCUGGAAGAACUATT against Manea, for which the z-score is 1.64.
As for CCUUAUGCAUGACUUGAGUTT against Exoc4, the z-score was -0.2.
